Assay outcomes deposited in PubChem BioAssay by National Center for Advancing Translational Sciences (NCATS).
The list is not random: actives were taken first. Their share in the collection is about 13%.
FMDV inh – blocks foot and mouth disease virus | FMDV antiviral cell-based qHTS | Potency, µM (highest dose often 57.9 µM), hits mostly inhibitors | 410,000 compounds, 1.2% hits | AID 1159524; calls by dose curve; tested in HEK293T cells; note: read-out not given here; nearly all actives have a fitted effect of over 45% in size
HCV inh – blocks hepatitis C virus; Huh7.5.1 HCVcc-Cre infection, luciferase reporter, 44 h; Potency, µM (doses to about 41.8 µM), most hits filed as inhibitors; 340,000 compounds, 3.4% hits; AID 651820; active = well fitted inhibition curve with a large enough effect; inconclusive = small, poorly fitted or top-dose-only effect, or another doubt; inactive = no such curve, though single readings can be large or run the other way
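Compounds are dispensed onto cells plated 4 h earlier at 1,000 per well, with HCVcc-Cre virus (about 0.5 moi) added next. Following 44 h of culture, luminescent signal is measured for 15 sec after 15 min with substrate at room temperature.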
Cycloheximide cs – counter-screen for Shiga toxin inhibitors: cycloheximide protein synthesis inhibition | AID 2314 | cell reporter, cycloheximide protein synthesis inhibition counterscreen | 300,000 compounds, 12% hits | max response, %; in the data active = max response mostly above about 13%, no sharp cut-off; inactive = mostly below about 14%; note: read at 38.3 µM for the half of the compounds with a filed dose
Shiga toxin inh – inhibitors of Shiga toxin in Vero cells. Vero cells, Shiga toxin protein synthesis inhibition reporter. inhibition, % at 38.7 µM. 290,000 compounds, 9.2% hits; in the data active = inhibition mostly above about 28%, no sharp cut-off; inactive = mostly below about 43%
MARV entry inh – blocks Marburg virus binding to or entry into cells. Potency, µM (series often up to 37.8 µM), actives largely listed as inhibitors. Marburg virus pseudotyped entry inhibition, cell reporter. 300,000 compounds, 1.8% hits; calls by dose curve; tested in HEK293 cells
Lassa entry inh – inhibitors of Lassa virus binding or cell entry | AID 540256 | Potency, µM (highest dose often 37.9 µM), most hits filed as inhibitors | Lassa virus pseudotype entry inhibition, cell reporter | 300,000 compounds, 1.2% hits; calls by dose curve; tested in HEK293 cells; note: nearly all actives have a fitted effect of over 50% in size
Numbers stand for hits; i = inactive; ? = inconclusive; nt = no result shown; + = active, no number; [ ] = another dose, or the depositor's remark.

SMILES	FMDV inh	HCV inh	Cycloheximide cs	Shiga toxin inh	MARV entry inh	Lassa entry inh
c1ccc2sc(N3CCOCC3)nc2c1	i	i	44	i	i	i
COc1ccc(-c2cc(CCCC(=O)N3CCN(c4ccc(OC)cc4)CC3)no2)cc1	?	11µM	i	i	i	nt
O=C(Nc1ccc2c(c1)OC1(CCCC1)O2)C1CC1	nt	i	17.0	i	i	i
CCCCn1nc(C(=O)Nc2ccc3c(c2)OCCO3)c2ccccc2c1=O	i	?	nt	nt	nt	nt
CC(=O)N1CCSc2ccc(S(=O)(=O)NCc3ccc(F)cc3)cc21	i	?	i	i	nt	nt
CC(C)CC1NC(=O)c2ccccc2-n2c1nc1cc(F)ccc1c2=O (stereo unspecified)	nt	i	nt	nt	nt	nt
O=C(CNC(=O)c1ccc(S(=O)(=O)N2CCCC2)cc1)N/N=C/c1ccc(Cl)cc1Cl	i	?	i	i	?	?
Cc1ccccc1C(=O)NNC(=O)Cc1cccc2ccccc12	nt	?	i	i	i	i
COc1cc(O)c(CC=C(C)C)c(O)c1C(=O)CCc1ccc(O)cc1	i	0.71µM	i	26	nt	nt
O=C(/C=C\Nc1cccc(F)c1)c1cccs1	i	i	39.6	42.1	?	11.2µM
O=C(CN1C(=O)NC2(CCCCC2)C1=O)NCCc1ccc(Cl)cc1Cl	i	i	nt	nt	i	i
COCc1cc(C)nc2sc(C(=O)Nc3cccc(OC)c3)c(N)c12	i	?	53.6	65.9	nt	nt
CC(C)c1ccc(CNNC(=O)c2ccccc2)cc1	i	i	52	75	nt	nt
CC(C(=O)Nc1ccccc1Cl)c1ccc([N+](=O)[O-])cc1 (stereo unspecified)	i	i	i	i	i	i
CN(C)C(=O)Oc1ccc(-c2nnco2)cc1	i	i	i	i	nt	nt
O=S(=O)(/C(=C/c1ccc(C(F)(F)F)cc1)c1nc2ccccc2[nH]1)c1ccccc1	?	11µM	i	i	11µM	?
COCc1cc(C2SCC(=O)Nc3c2c(=O)[nH]n3C(C)C)ccc1OC (stereo unspecified)	i	5.6µM	i	i	i	i
COc1ccc(CN(C)CC(=O)N(C)CC(=O)Nc2ccccc2Br)cc1F	i	i	nt	nt	nt	nt
O=C(OCC(=O)N1CCc2ccccc21)c1c2c(nc3ccccc13)CCCCC2	i	2.8µM	20	+	?	?
COC(=O)C1=C(c2ccccc2OCc2ccccc2)C[C@@H]2CC[C@H]1N2C(=O)NCc1ccc(Cl)cc1	i	11µM	nt	nt	nt	nt
NC(=S)N/N=C/c1cccc(/C=N/NC(N)=S)c1	i	i	i	i	i	i
Cc1ccc[n+](-c2nc3ccccc3nc2[N-]S(=O)(=O)c2ccccc2)c1	i	i	i	i	i	i
CC1=CC2/C=C(\C)CCC(O)C(O)/C=C/C(=O)C23C(=O)NC(CC(C)C)C3C1C (stereo unspecified)	6.31µM	?	i	i	nt	nt
Oc1ccc(-c2cn3cc(C(F)(F)F)ccc3n2)cc1	i	i	i	i	5.8µM	2µM
Cc1ccc(C(=O)NC(C)c2ccc(-n3ccnc3)cc2)cc1S(=O)(=O)N1CCOCC1 (stereo unspecified)	i	?	nt	nt	i	i
SMILES	FMDV inh	HCV inh	Cycloheximide cs	Shiga toxin inh	MARV entry inh	Lassa entry inh
COC(=O)C(=C/C(C)=C/c1cccnc1)C(=O)OC	22µM	i	i	i	?	i
CCOC(=O)c1sc(NC(=O)C(C)Oc2ccc(OC)cc2)c(C(=O)OCC)c1C (stereo unspecified)	i	nt	nt	nt	nt	i
CN(CC(=O)Nc1cc([N+](=O)[O-])ccc1Cl)Cc1ccc(Br)cc1	i	?	i	i	i	i
N#Cc1ccc(C(=O)OCCc2cc3ccccc3c(=O)o2)cc1	i	i	nt	nt	nt	nt
CN(C)C(=O)c1ccccc1-c1ccccc1	i	i	i	i	i	i
Cc1cc(C(=O)N/N=C/c2cccnc2)n[nH]1	i	i	i	i	i	i
COCc1cc(C)nc2sc(C(=O)Nc3nccs3)c(N)c12	i	i	41.9	i	nt	nt
CCOC(=O)Cn1nnc(-c2ccccc2)n1	i	i	i	i	i	i
COc1cc2oc3ccc(C#Cc4ccc(N)cc4)cc3c(=O)c2cc1OC	i	13µM	nt	nt	nt	nt
C=CCc1c(C)nc(SC)nc1Nc1ccccc1	?	?	i	i	i	i
COc1ccc(C2=NCN(c3ccc(C)cc3)C(=S)N2)cc1	i	i	36.1	i	i	i
COC(=O)C1=C(c2ccccc2OCc2ccccc2)C[C@@H]2CC[C@H]1N2C(=O)NCc1ccc([N+](=O)[O-])cc1	i	13µM	nt	nt	nt	nt
